About 83,000 compounds went through this panel and 20% of them were active in at least one assay; those are over-represented in the sample as a whole.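 Cells were grown in 96-well plates and exposed to the test compound at a single concentration for 48 hours; results are reported as percent growth, with values below 10 considered active.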 Values without a mark were called inactive. The source made the active and inactive calls.
Assays:
Test in all cases: NCI-60 one-dose screen, 48 h (100 = growth as untreated, 0 = no growth, -100 = all killed)
Settings in all cases: 10 µM unless noted
SR leukemia = system: SR leukemia
RPMI-8226 leukemia = system: RPMI-8226 leukemia
OVCAR-8 ovarian = system: OVCAR-8 ovarian
OVCAR-5 ovarian = system: OVCAR-5 ovarian
OVCAR-4 ovarian = system: OVCAR-4 ovarian
SK-OV-3 ovarian = system: SK-OV-3 ovarian
IGROV1 ovarian = system: IGROV1 ovarian
OVCAR-3 ovarian = system: OVCAR-3 ovarian
HS 578T breast = system: HS 578T breast
NCI/ADR-RES ovarian = system: NCI/ADR-RES ovarian
T-47D breast = system: T-47D breast
BT-549 breast = system: BT-549 breast
MDA-MB-435 melanoma = system: MDA-MB-435 melanoma
SW-620 colon = system: SW-620 colon
MCF7 breast = system: MCF7 breast
HCT-116 colon = system: HCT-116 colon
HCC-2998 colon = system: HCC-2998 colon
KM12 colon = system: KM12 colon

| Compound | growth (SR leukemia) | growth (RPMI-8226 leukemia) | growth (OVCAR-8 ovarian) | growth (OVCAR-5 ovarian) | growth (OVCAR-4 ovarian) | growth (SK-OV-3 ovarian) | growth (IGROV1 ovarian) | growth (OVCAR-3 ovarian) | growth (HS 578T breast) | growth (NCI/ADR-RES ovarian) | growth (T-47D breast) | growth (BT-549 breast) | growth (MDA-MB-435 melanoma) | growth (SW-620 colon) | growth (MCF7 breast) | growth (HCT-116 colon) | growth (HCC-2998 colon) | growth (KM12 colon) |
| --- | --- | --- | --- | --- | --- | --- | --- | --- | --- | --- | --- | --- | --- | --- | --- | --- | --- | --- |
| O=C(NCCN1CCOCC1)OCc1ccc2c(Cl)cc(Cl)c(O)c2n1 | 68.4% | 56.2% | 49.2% | 106% | 49.4% | 91.8% | 57.8% | 62.1% | 83.1% | 5.25% (active) | 74.8% | 83% | 65.8% | 87.6% | 51% | 39.1% | 83.5% | 53.2% |
| CC(C)(C)CC(C)(C)Nc1c(-c2c(O)c3ccccc3oc2=O)nc2sc3ccccc3n12 | 30.3% | 8.98% (active) | 22.2% | 66.9% | 41.9% | 30.4% | 29.5% | 55.2% | 30.1% | 40.1% | 15.9% | 51.9% | 47.9% | 21.3% | 28.9% | 29.6% | 52.6% | 45.1% |
| COC12C=C/C(=C(/C(=O)OCCSc3ccnn3C)C(=O)CCCCCCCCC3(OC)C=C/C(=C(/C(=O)OCCSc4ccnn4C)C(=O)CCCCCCCC1)O3)O2 | -7.77% (active) | -8.92% (active) | 17.3% | 37% | 20.4% | 75.1% | -3.71% (active) | 5.79% (active) | 39.4% | 25.2% | 33.2% | -22.7% (active) | -3.93% (active) | 18.5% | 14.7% | -38.5% (active) | -86.1% (active) | -57.6% (active) |
| C#CCOc1cccc(Nc2ncnc3cc(NC(=O)CCl)ccc23)c1 | -47.7% (active) | -43.9% (active) | -30.2% (active) | -73% (active) | -41% (active) | -55.8% (active) | -64.6% (active) | -76.7% (active) | -1.12% (active) | -21.9% (active) | -48.9% (active) | -55.4% (active) | -75.2% (active) | -49.7% (active) | -15.9% (active) | -61.1% (active) | -67.2% (active) | -69.5% (active) |
| Cc1ccc2c(/C=C/C(=O)c3cc(CN4CCOCC4)c(O)c4nc(C)ccc34)cc(CN3CCOCC3)c(O)c2n1 | 6.56% (active) | 2.37% (active) | 11.1% | 0.618% (active) | -74.3% (active) | -1.75% (active) | 2.95% (active) | -13.2% (active) | 29.6% | 8.34% (active) | 9.26% (active) | 12.8% | -62.6% (active) | 1.06% (active) | 4.69% (active) | -22.9% (active) | 22.7% | -59.3% (active) |
| CCOC(=O)C(CCN(C)C)c1ccccc1 (stereo not drawn) | 97.8% | 98.2% | 111% | 88.7% | 100% | 104% | 104% | 96.4% | 98% | 103% | 103% | 97.3% | 107% | 108% | 92.7% | 104% | 96.3% | 104% |
| c1ccc(-c2ccc3c(c2)C2(CCNCC2)CN3)cc1 | 96% | 97.5% | 99.2% | 98.1% | 91.5% | 79.4% | 73% | 86.2% | 93.6% | 94.3% | 80.3% | 99.3% | 106% | 93.6% | 80.2% | 87.1% | 103% | 87.7% |
| CC(C)(C)c1ccc(C(=O)N/N=C/c2ccc(O)cc2O)cc1 | 19.8% | 28.6% | 17.4% | 34.4% | 22% | 23.2% | 20% | 12.1% | 38.1% | 5.92% (active) | 33.1% | 32% | 34.3% | 30% | 8.44% (active) | 23.4% | 19.4% | 12.5% |
| CC/C(=C(/c1ccc(O)cc1)c1ccc(OCCN2CCCCC2)cc1)c1ccc(OC)cc1 | -23.3% (active) | 62.6% | 91.5% | 90.9% | 90.4% | 99.3% | 85.3% | 66.1% | 92.2% | 77.6% | 43.4% | 79.2% | 13.2% | 73.5% | 11.5% | 27.9% | 87.2% | 52.4% |
| COc1ccc(C=Nc2c(C(=O)Nc3cccc(Cl)c3C)sc3nc(C)c(C(=O)/C=C/c4ccc(OC)cc4)cc23)cc1 | 30.8% | 14.9% | 21% | 31.3% | 58.2% | 40.9% | 38.3% | 4.94% (active) | -1.89% (active) | 10.9% | 24.3% | 40% | -65.8% (active) | 12.4% | 11.8% | 23% | 57.6% | 12.4% |
| Cc1c2ccccc2nc2cc3c(cc12)[C@H]1CC[C@]2(C)C(=O)CC[C@H]2[C@@H]1CC3 | 92.9% | 79.5% | 92.5% | 97.6% | 95.8% | 124% | 101% | 104% | 86.3% | 103% | 103% | 96% | 95.6% | 99.8% | 115% | 90.2% | 109% | 95.4% |
| CCCCO[C@@H]1C=C2[C@H]3CC(C)(C)C(=O)C[C@]3(C(=O)O[C@@H]3O[C@H](CO[C@@H]4O[C@H](CO)[C@@H](OC5OC(C)C(O)C(O)C5O)[C@H](O)[C@H]4O)[C@@H](O)[C@H](O)[C@H]3O)CC[C@@]2(C)[C@]2(C)CC[C@H]3C(C)(C)C(=O)CC[C@]3(C)[C@@H]12 (stereo partly drawn) | 69.9% | 20.4% | 94.4% | 96.1% | 75% | 91.8% | 69.1% | 48.7% | 85.4% | 83.8% | 67.4% | 57.6% | 51.9% | 67.5% | 55.5% | 64.9% | 82.7% | 75.2% |
| COc1ccc(N=C2NN=C(c3c[nH]c4ccccc34)CS2)cc1OC | 93.6% | 17% | 71.7% | 74.6% | 69.2% | 67.7% | -32.4% (active) | -9.06% (active) | 52.8% | 17.7% | 57.5% | -0.386% (active) | -8.16% (active) | 50.4% | 42.1% | 39.1% | 71.7% | 23.7% |
| CC(C)=CC(=O)N[C@H]1CC[C@]2(C)C3CC[C@]4(C)C(C(C)N(C)C)=CCC4C3CCC2[C@H]1O (stereo partly drawn) | 30.2% | 5.55% (active) | 77.6% | 101% | 7.83% (active) | 115% | 51.3% | 31.2% | 57.1% | 71.6% | 38.6% | 54.4% | -33.8% (active) | -23.5% (active) | 11.4% | 2.25% (active) | 35.8% | 23.2% |
| CNC(=O)NCC1OC(n2cnc3c(NC(=O)Nc4ccccc4)ncnc32)C2OC(=O)CC12 (stereo not drawn) | 90.3% | 105% | 96.4% | 96.8% | 106% | 102% | 92.3% | 91.7% | 105% | 96.8% | 91.6% | 100% | 101% | 106% | 97.9% | 98.7% | 93.1% | 106% |
| COc1cc(/C=C/C(=O)c2cc(OC)c(OC)c(OC)c2)ccc1Oc1nc2c(c(=O)n(C)c(=O)n2C)n1C | 8.62% (active) | 6.12% (active) | 10.7% | 5.82% (active) | 19.1% | 30.3% | -8.8% (active) | -48.4% (active) | 26.7% | 0.709% (active) | -16.1% (active) | -57.7% (active) | -44% (active) | -40% (active) | 0.476% (active) | -80.6% (active) | -85.9% (active) | -62.1% (active) |

From PubChem BioAssay (NCI)
